Source: PubChem BioAssay (EPA / NIEHS)
Several values for one entry are separate records, joined by “and”; a condition that tells them apart may be missing. Identical values can stand only once. Activity calls are given as the source filed them. How the source made its calls: active means hit-call score of the fitted dose curve at least 0.9, where 1 is the maximum; inactive means score below 0.9.

Experiments:
[1] = read-out: Urokinase-type plasminogen activator receptor (uPAR), PLAUR (gene 5329); test: BSK_4H_uPAR: BioMAP Diversity Plus: 4H Assay for Urokinase-type plasminogen activator receptor (uPAR) Biomarker Activity (AID 2283030); conditions: primary human endothelial cells (HUVEC); actives raise or lower the signal
Summary of the method: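 Endpoint derived via bidirectional curve fitting against DMSO baseline; readout was ELISA detection of uPAR on umbilical vein endothelial cells at 24 h post-treatment, with SRB-stained parallel cultures assessing cytotoxicity.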

[2] = read-out: Vascular endothelial growth factor receptor 2 (Homo sapiens) (UniProt P35968); test: BSK_4H_VEGFRII: BioMAP Diversity Plus: 4H Assay for Vascular endothelial growth factor receptor 2 (VEGFR2) Biomarker Activity (AID 2283031); conditions: primary human endothelial cells (HUVEC); actives raise or lower the signal;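 on AC50: cell-surface VEGFR2 protein level quantified by ELISA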
Summary of the method: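 In this multiplexed HUVEC system, biomarker ELISA was performed after 24 h chemical exposure. Parallel SRB staining (TCA fixation, 560 nm) tracked cytotoxicity; DMSO served as baseline.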

[3] = read-out: Human Leukocyte Antigen - DR isotype (HLADR), HLA-DRA (gene 3122); test: BSK_BE3C_HLADR: BioMAP Diversity Plus: BE3C Assay for Human Leukocyte Antigen - DR isotype (HLADR) Biomarker Activity (AID 2283032); conditions: primary human bronchial epithelial cells; actives raise or lower the signal
Summary of the method: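 Primary human bronchial epithelial cells (BE3C); 24 h chemical exposure; HLA-DR by ELISA; bidirectional curve fit vs DMSO baseline.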

[4] = read-out: Vascular cell adhesion molecule 1 (VCAM1), VCAM1 (gene 7412); test: BSK_4H_VCAM1: BioMAP Diversity Plus: 4H Assay for Vascular cell adhesion molecule 1 (VCAM1) Biomarker Activity (AID 2283033); conditions: primary human endothelial cells (HUVEC); actives raise or lower the signal
Summary of the method: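 HUVEC, 24 h post-dose; VCAM-1 by ELISA. Bidirectional curve fit vs DMSO baseline. Parallel SRB total-protein stain (0.1% SRB after 10% TCA fixation, 560 nm) for cytotoxicity.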

[5] = read-out: Interferon-gamma inducible Protein 10 (IP10), CXCL10 (gene 3627); test: BSK_BE3C_IP10: BioMAP Diversity Plus: BE3C Assay for Interferon-gamma inducible Protein 10 (IP10) Biomarker Activity (AID 2283034); conditions: primary human bronchial epithelial cells; actives raise or lower the signal
Summary of the method: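 ELISA readout of IP-10 in BE3C system: primary human bronchial epithelial cells, 24 h post-dosing; bidirectional curve fit vs DMSO baseline.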

[6] = read-out: Monokine induced gamma interferon (MIG), CXCL9 (gene 4283); test: BSK_BE3C_MIG: BioMAP Diversity Plus: BE3C Assay for Monokine induced gamma interferon (MIG) Biomarker Activity (AID 2283035); conditions: primary human bronchial epithelial cells; actives raise or lower the signal
Summary of the method: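 ELISA quantified MIG after 24 h exposure of primary bronchial epithelial cultures, analysed in both directions relative to DMSO. Cytotoxicity tracked in parallel cultures by sulforhodamine B staining.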

[7] = read-out: Transforming growth factor beta 1 (TGFb1), TGFB1 (gene 7040); test: BSK_BE3C_TGFb1: BioMAP Diversity Plus: BE3C Assay for Transforming growth factor beta 1 (TGFb1) Biomarker Activity (AID 2283036); conditions: primary human bronchial epithelial cells; actives raise or lower the signal
Summary of the method: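 Read-out: ELISA for TGF-b1 in primary human bronchial epithelial cultures, 24 h post-dose. Bidirectional curve fitting vs DMSO control; gain or loss of signal both scored.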

[8] = read-out: Plasminogen activator inhibitor-1 (PAI1), SERPINE1 (gene 5054); test: BSK_BE3C_PAI1: BioMAP Diversity Plus: BE3C Assay for Plasminogen activator inhibitor-1 (PAI1) Biomarker Activity (AID 2283037); conditions: primary human bronchial epithelial cells; actives raise or lower the signal
Summary of the method: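 ELISA read-out of PAI-1 from human bronchial epithelial primary cells, 24 h post-dosing; bidirectional curve fit vs DMSO baseline, gain or loss of signal scored.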

[9] = read-out: urokinase plasminogen activator (uPA), PLAU (gene 5328); test: BSK_BE3C_uPA: BioMAP Diversity Plus: BE3C Assay for urokinase plasminogen activator (uPA) Biomarker Activity (AID 2283038); conditions: primary human bronchial epithelial cells; actives raise or lower the signal
Summary of the method: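 Using confluent primary human lung bronchial epithelial cultures, we dosed chemicals, waited 24 h, then ran a uPA ELISA, fitting bidirectionally against DMSO.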

[10] = read-out: Urokinase-type plasminogen activator receptor (uPAR), PLAUR (gene 5329); test: BSK_BE3C_uPAR: BioMAP Diversity Plus: BE3C Assay for Urokinase-type plasminogen activator receptor (uPAR) Biomarker Activity (AID 2283039); conditions: primary human bronchial epithelial cells; actives raise or lower the signal
Summary of the method: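 ELISA readout of uPAR on human lung primary bronchial epithelial cells, 24 h post-dosing. Bidirectional curve fit relative to DMSO vehicle baseline; gain or loss of signal both scored.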

Measured: AC50

Cc1cc(Cl)ccc1OCC(=O)O
inactive: all assays above

C#CCOS(=O)OC1CCCCC1Oc1ccc(C(C)(C)C)cc1 (stereo not drawn)
active: [1] 20 µM | [2] 20 µM | [3] 13.8 µM | [4] 26.8 µM | [5] 16.3 µM | [6] 25.5 µM | [8] 18.4 µM | [9] 27 µM | [10] 20 µM
inactive: [7]

Cc1c(F)c(F)c(COC(=O)C2C(/C=C(\Cl)C(F)(F)F)C2(C)C)c(F)c1F (stereo not drawn)
inactive: all assays above

CCCCNC(=O)n1c(NC(=O)OC)nc2ccccc21
active: [1] 9.62 µM
inactive: all other assays above

Cc1ccc(-c2c(Cl)nc(C#N)n2S(=O)(=O)N(C)C)cc1
inactive: [6] | [7] | [9] | [10]
active: [1] 14.7 µM | [2] 20 µM | [3] 5.94 µM | [4] 16.6 µM | [5] 6.57 µM | [8] 3.97 µM

Oc1ccccc1-c1ccccc1
inactive: all assays above

CC1=C(C(=O)Nc2ccccc2)SCCO1
active: [9] 3.97 µM
inactive: all other assays above

CCOC(=O)C(Cl)Cc1cc(-n2nc(C)n(C(F)F)c2=O)c(F)cc1Cl (stereo not drawn)
inactive: all assays above

CC(C)C1(C)N=C(c2nc3ccccc3cc2C(=O)O)NC1=O (stereo not drawn)
inactive: all assays above

CC(C)(C)c1ccc(CSc2cnn(C(C)(C)C)c(=O)c2Cl)cc1
active: [2] 12.3 µM | [3] 7.02 µM | [5] 23.5 µM | [7] 832 nM | [8] 14.2 µM
inactive: all other assays above

CC(Oc1ccc(Cl)cc1Cl)C(=O)O (stereo not drawn)
inactive: all assays above

CCc1nn(C)c(C(=O)NCc2ccc(C(C)(C)C)cc2)c1Cl
inactive: [2] | [7]
active: [1] 33 µM | [3] 18.3 µM | [4] 6.81 µM | [5] 25.7 µM | [6] 29.4 µM | [8] 31.9 µM | [9] 30.6 µM | [10] 27.3 µM

CCCC1COC(Cn2cncn2)(c2ccc(Cl)cc2Cl)O1 (stereo not drawn)
inactive: all assays above

COP(=S)(OC)Oc1nc(Cl)c(Cl)cc1Cl
not listed: [4]
inactive: all other assays above

CCNc1nc(Cl)nc(NC(C)C)n1
inactive: all assays above

CCCN(CCC)c1c([N+](=O)[O-])cc(S(N)(=O)=O)cc1[N+](=O)[O-]
active: [1] 33 µM [middle of 4 runs] | [3] 35 µM [middle of 4 runs] | [4] 38.1 µM [middle of 4 runs] | [5] 36.9 µM [middle of 4 runs] | [6] 38.4 µM [middle of 4 runs] | [7] 31.3 µM and 31.1 µM and 36.7 µM | [8] 34.2 µM [middle of 4 runs] | [9] 33.6 µM [middle of 4 runs] | [10] 38.1 µM [middle of 4 runs]

COc1nc(C)nc(NC(=O)NS(=O)(=O)c2ccccc2CCC(F)(F)F)n1
inactive: all assays above

CCOP(=S)(OCC)SCn1c(=O)oc2cc(Cl)ccc21
active: [4] 26.1 µM | [10] 0.147 µM
inactive: all other assays above

COc1nc(NC(C)C)nc(NC(C)C)n1
active: [10] 2.36 µM
inactive: all other assays above
